An excerpt weighted towards active compounds, which were near 21% of everything screened.
Pf growth 96h: inhibits malaria parasite growth, 96 h; P. falciparum luciferase reporter growth, 96 h; Potency, µM (titrated, usually from 28.7 µM), most hits filed as inhibitors; hit rate 6.9% among 320,000; AID 504834
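Plates of compound plus infected erythrocytes (2% hematocrit, 0.05% parasitemia final) incubate 96 hours, 37 C, 5% CO2. Detection reagent added; reduced luminescence from the parasites' luciferase reporter flags inhibition.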
NS1 function inh: inhibitors of influenza NS1 protein function. Potency, µM (series often up to 46.1 µM). hit rate 0.4% among 270,000; calls by dose curve; also: actives are rising curves; nearly all actives have a fitted effect of over 50% in size
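Compounds were scored for reversing the slow growth caused by influenza A NS1 in S. cerevisiae, measured by optical density at 600 nm. Assay medium contained 2% galactose at pH 6.0; NS1-free yeast of the same strain were the positive control.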
Shiga toxin inh: blocks Shiga toxin action in Vero cells | Vero cells, Shiga toxin protein synthesis inhibition reporter | hit rate 9.2% among 290,000 | inhibition, % at 38.7 µM | AID 2315; in the data active = inhibition mostly above about 28%, no sharp cut-off; inactive = mostly below about 43%
SARS PLP yeast: SARS-CoV PLP inhibition in yeast | S. cerevisiae expressing SARS-CoV PLpro, growth rescue | Potency, µM (doses to about 32.9 µM), hits mostly activators | hit rate 0.19% among 330,000 | AID 485353; calls by dose curve; also: nearly all actives have a fitted effect of over 55% in size
Cycloheximide cs: counter-screen hit for Shiga toxin inhibitors, cycloheximide; max response, %; hit rate 12% among 300,000; cell reporter, cycloheximide protein synthesis inhibition counterscreen; in the data active = max response mostly above about 13%, no sharp cut-off; inactive = mostly below about 14%; also: read at 38.3 µM for the half of the compounds with a filed dose
Pf growth 48h: P. falciparum growth inhibition at 48 hours (one generation); P. falciparum luciferase growth in erythrocytes, 48 h; Potency, µM (highest dose often 28.7 µM), hits mostly inhibitors; hit rate 5.9% among 310,000
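Growth was read as firefly luciferase luminescence after a 48 h, 37 C, 5% CO2 exposure of compounds to reporter-bearing P. falciparum cultures (0.1% parasitemia, 2% hematocrit final) in Albumax-supplemented RPMI 1640.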
A number is an active result; – = inactive; ? = inconclusive; · = no result shown; [ ] = remark or other dose. Unless noted, calls follow the shape of the dose curve; as a rule, active = well fitted inhibition curve with a large enough effect; inconclusive = small, poorly fitted or top-dose-only effect, or another doubt; inactive = no such curve, though single readings can be large or run the other way.

SMILES	Pf growth 96h	NS1 function inh	Shiga toxin inh	SARS PLP yeast	Cycloheximide cs	Pf growth 48h
CCN(CC)CCNc1nc(-c2ccccc2)c2c(c1C#N)CC(C)(C)OC2	8.28µM	–	–	–	–	·
Cc1cccc(CC(=O)N2CCC(n3nccc3NC(=O)C3CC3)CC2)c1	–	–	–	–	–	–
Cc1ccc(S(=O)(=O)N2CCN(C(=O)CCn3nc(C)c(C)c3C)CC2)cc1C	–	–	–	–	–	–
CN(C(=O)Cn1c(=O)n(CCCCC(=O)NC2CCCC2)c(=O)c2ccccc21)C1CCCCC1	·	–	·	·	·	·
Cc1ccc(NC(=O)O/N=C/c2ccc(N(C)C)cc2)cc1	–	–	–	–	21	–
CC1(C)CC(=O)C(C=Nc2ccc(N)cc2)=C(O)C1	–	·	81	–	40	–
CCOc1cc(CNn2cnnc2)cc(Br)c1OCC(=O)NC(C)(C)C	?	–	–	–	–	–
Cc1ccc(C)c(OCC(=O)Nc2cccc(C(=O)O)c2)c1C	·	–	–	–	41.0	–
Cc1nc(SCC(=O)Nc2ccc3c(c2)OCO3)c(C#N)c2c1CCCC2	·	–	–	–	–	–
COc1ccccc1NC(=O)CC(=O)c1ccccc1	–	–	55.3	–	–	–
COc1ccc2cc(-c3ccccc3)ncc2c1	–	–	85	–	42	–
O=C(NCC1CCCCC1)c1ccc(F)cc1Cl	?	–	89.0	–	57.0	–
Cc1cccnc1NC(=O)c1ccc([N+](=O)[O-])o1	?	–	–	–	–	?
COc1ccc([C@@H]2CC=C(C(=O)O)[C@H](c3ccccc3F)N2S(=O)(=O)c2ccc(C)cc2)cc1OC	?	·	·	–	·	?
O=C(Nc1ccc(S(=O)(=O)N2CCOCC2)cc1)C1CC1	4.7µM	–	–	–	–	–
CCOc1ccc(Nc2nc(Cc3nnc(SCC(=O)c4ccc(C)c(C)c4)o3)cs2)cc1	·	–	–	–	21	–
O=C(NC(=S)Nc1ccc(CN2CCOCC2)cc1)c1ccc2c(c1)OCCO2	–	–	88	–	31	–
COc1cccc(NC(=O)CN(C)C(=O)c2cccnc2Nc2cccc(C(F)(F)F)c2)c1	?	·	·	–	·	9.28µM
O=C1N=c2ccccc2=C1c1sc(Nc2ccc(O)cc2)nc1O	–	·	64	–	–	–
O=C(COC(=O)c1ccc(S(=O)(=O)N2CCCC2)cc1)Nc1cccc(F)c1	?	·	·	–	·	–
Nc1nc(SCCO)[nH]c(=O)c1NC(=O)c1ccco1	–	·	·	–	·	–
COc1ccc2[nH]c3c(c2c1)CCN1C(=O)N([C@@H](C)C(=O)NCc2ccc(F)cc2)C(=O)[C@]31C	?	–	–	–	–	?
O=C(NCCO)c1ccc2nc(-c3ccco3)c(-c3ccco3)nc2c1	·	–	–	–	–	–
Cc1ccc(NC(=O)c2ccc3c(c2)OCCO3)cc1C	–	–	–	–	–	–
C=CC[N+]1(CC#CCOC(c2ccccc2)c2ccccc2)CCOCC1	2.62µM	–	–	–	–	?
SMILES	Pf growth 96h	NS1 function inh	Shiga toxin inh	SARS PLP yeast	Cycloheximide cs	Pf growth 48h
CC(OC(=O)c1ccc2c(c1)OCO2)C(=O)NC1CCCCC1C (stereo unspecified)	–	·	·	–	·	–
Cc1cc(Nc2ccc(N3CCC(C)CC3)cc2)n2ncnc2n1	·	–	–	–	–	?
CC1(C)CC(=O)C([N+](=O)[O-])=C(NCCCO)C1	12µM	–	–	?	–	–
CN1CCN(C(=S)NC(=O)/C=C/c2cccs2)CC1	–	–	–	–	22	–
COc1cccc(NC(=S)/C(=C(\[O-])c2ccc(C)c([N+](=O)[O-])c2)[n+]2ccccc2)c1	·	–	51	–	39	–
Nc1nc(CN2CCN(c3ccccc3F)CC2)nc(Nc2ccc3c(c2)OCCO3)n1	?	–	–	–	–	?
CC(CNC(=O)CCn1c(=O)c2cccn2c2ccc(F)cc21)c1ccccc1 (stereo unspecified)	13.1µM	–	–	–	–	?
O=C(NCc1ccc(OC(F)(F)F)cc1)C1CC(c2c(Cl)cccc2Cl)=NO1 (stereo unspecified)	–	–	–	–	–	1.31µM
COc1ccc(C2CCCN2C(=S)Nc2ccccc2C)cc1OC (stereo unspecified)	?	·	–	–	–	9.28µM
CCOc1ccc2nc(NC(=O)c3cnccn3)sc2c1	–	–	62.2	–	32.3	–
COc1cc(N/N=C(\C)c2ccc(N)cc2)nc(-c2ccccc2)n1	?	·	–	–	–	–
CCC1(CC)Cc2ccccc2C(=O)N1	–	–	–	–	–	–
Cc1ccnc(N2C(=O)c3ccccc3C2O)c1 (stereo unspecified)	–	–	–	–	38.8	·
Clc1ccccc1Cl	–	·	·	·	·	–
Cc1cc2ccccn2c1C(=O)Nc1ccccc1	–	–	–	–	23	–
CCC(C)(C)C(=O)Nc1ccc(OC)cc1[N+](=O)[O-]	–	?	–	–	–	–
COc1cccc(C(=O)Nc2cccc(-c3nc4ncccc4o3)c2C)c1	–	–	–	–	–	–
COc1ccc(OCC(O)CNC(=O)Nc2ccccc2)cc1 (stereo unspecified)	–	–	–	–	–	–
O=C(COC(=O)Cc1cccc(C(F)(F)F)c1)NCc1ccco1	–	·	·	–	·	?
COc1ccc2c(c1)[C@H]1[C@H](CO2)[C@H](c2ccccc2)[C@]2(C)C(=O)Nc3ccccc3C(=O)N12	?	·	·	–	·	?
C[C@H]1COC(=O)[C@H](Cc2ccc(F)cc2)C/C=C\C[C@H](CC(=O)NCCO)C(=O)N1	·	·	·	–	·	·
Cc1ccccc1OCC(=O)Nc1nnc(-c2ccncc2)s1	15µM	–	–	–	–	–
CC(CCN1CCN(c2ccc(F)cc2)CC1)c1ccccc1 (stereo unspecified)	–	–	–	–	–	–
O=C(CCC1CCCN(C(=O)c2cncs2)C1)NCc1ccc(F)c(F)c1 (stereo unspecified)	8.3µM	–	–	–	–	–
C=CCOC(=O)c1c(C)nc2cc3c(cc2c1C)OCO3	–	–	68.6	–	28.8	–
SMILES	Pf growth 96h	NS1 function inh	Shiga toxin inh	SARS PLP yeast	Cycloheximide cs	Pf growth 48h
c1ccc(-c2cc(N3CCCCCC3)n[nH]2)cc1	–	?	151.3	–	48.3	?
CCC(=O)Nc1sc2c(c1C(=O)N(C)C)CCCCC2	–	–	–	–	–	–
c1ccc2nc3c(nc2c1)[nH]c1ccccc13	–	–	103	–	64	·
CCOC(=O)C1CCN(C(=O)CNC(=O)c2nn(-c3ccc(OC)cc3)c(=O)c3ccccc23)CC1	?	–	–	–	27.4	?
O=C(Cc1ccc(F)cc1)N/N=C/c1ccc(-c2ccc(Cl)c(C(=O)O)c2)o1	–	·	–	–	–	–
COc1ccccc1N(C)S(=O)(=O)c1ccc(C(=O)N(C)Cc2ccc(Cl)s2)cc1	?	·	·	–	·	11.7µM
Cc1ccc(NC(=O)C2CC(=O)N/C(=N/N=C/c3ccco3)S2)cc1C (stereo unspecified)	?	?	–	–	–	–
Cc1cc2ncn(/N=C/c3cc(Br)ccc3O)c2cc1C	?	–	–	–	–	1.04µM

Source: PubChem
